# Test results published in the supplement of paper PMC10981050.
# Several values for one entry are separate records, joined by “and”; a condition that tells them apart may be missing. Equal values may be shown once. Where a name gives a salt, the structure may show the parent alone.
# Tests used:
# Assay in all cases: cell viability relative to vehicle control; higher = less cytotoxic
# Conditions in all cases: 10 µM
# K562 = system: K562
# Summary of the method: (§1)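 After removal of identity-inconsistent compounds, the Selleck bioactive, kinase and epigenetic probe libraries were screened on CRISPR-edited mutant clones and isogenic wild-type clones of four leukaemia lines. Plates were 384-well, each well holding 2000 cells in 50 µL medium and receiving a single 10 µM acoustically dispensed dose. CellTiter-Glo luminescence was read 48 h later, after the supernatant was taken off. Genedata Screener was used to express viability as percent of the on-plate vehicle control.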
# MARIMO = system: MARIMO
# Summary of the method: as §1
# MOLM14 = system: MOLM14
# Summary of the method: as §1
# OCI-AML2 = system: OCI-AML2
# Summary of the method: as §1
SMILES,cell viability (K562; SRSF2 genotype: SRSF2 P95H/wt),cell viability (K562; SRSF2 genotype: SRSF2 wt/wt),cell viability (MARIMO; SRSF2 genotype: SRSF2 P95H/wt),cell viability (MARIMO; SRSF2 genotype: SRSF2 wt/wt),cell viability (MOLM14; SRSF2 genotype: SRSF2 P95H/wt),cell viability (MOLM14; SRSF2 genotype: SRSF2 wt/wt),cell viability (OCI-AML2; SRSF2 genotype: P95H/wt),cell viability (OCI-AML2; SRSF2 genotype: wt/wt)
C=CC(=O)N1CC[C@@H](Oc2nc(Nc3ccc(N4CCC(N5CCN(C)CC5)CC4)cc3)c(C(N)=O)nc2CC)C1 [ASP8273 (Naquotinib)],51.2% and 34.1%,47.1%,26.7%,29.7%,8.47%,10.5%,20.4%,24.4%
OCCOc1ccc(/C(=C(/CCCl)c2ccccc2)c2ccccc2)cc1 [Ospemifene],101% and 99.5%,96.5%,105%,109%,79.3%,99.9%,88.2%,96.3%
CCO[C@@H]1OC(=O)C[C@@H]1NC(=O)[C@@H]1CCCN1C(=O)[C@@H](NC(=O)c1ccc(N)c(Cl)c1)C(C)(C)C [Belnacasan (VX-765)],99.5% and 102%,94%,95.2%,104%,97.7%,98.1%,103%,104%
CCn1c(=O)c(-c2ccc(-c3cncs3)cc2Cl)cc2cnc(Nc3ccc(N4CCN(C)CC4)cc3)nc21,86.2% and 86.7%,74.6%,75.6%,75.9%,46.6%,53.2%,71%,61.2%
CC(C)c1c(-c2ccccc2)nc2c(C#N)c[nH]n2c1=O,105% and 99.3%,108%,103%,93.5%,97.8%,98.8%,103%,101%
C[C@H](O)[C@H](O)[C@@H](O)[C@@H](O)C=O [L (+)-Rhamnose Monohydrate],99.9% and 97.2%,100%,102%,106%,99%,105%,99.3%,94.1%
CCCCC(C=O)NC(=O)C(CC(C)C)NC(=O)C(CC(C)C)NC(C)=O (stereo not drawn),1.41% and 2.62%,1.86%,1.3%,1.7%,0.23%,0.15%,0.23%,1.17%
CC(C)NCC(O)c1ccc(O)c(O)c1 (stereo not drawn) [Isoprenaline hydrochloride],92.4% and 104%,96.9%,98.4%,100%,89.7%,96.5%,104%,101%
COCCNc1cc(NC(=O)N2CCCc3cc(CN4CCN(C)CC4=O)c(C=O)nc32)ncc1C#N,94% and 103%,89.4%,96.9%,106%,100%,98.2%,112%,109%
Cc1onc(-c2ccccc2Cl)c1C(=O)N[C@@H]1C(=O)N2[C@@H]1SC(C)(C)[C@@H]2C(=O)O [Cloxacillin sodium],102% and 109%,97.6%,102%,106%,102%,106%,105%,108%
O=C(O)c1cc(/N=N/c2ccc(O)c(C(=O)O)c2)ccc1O [Olsalazine Sodium],86.9% and 86%,81.6%,88.2%,92.2%,85.2%,88.4%,94.1%,90.1%
O=c1cc(-c2ccc(O[C@@H]3O[C@H](CO)[C@@H](O)[C@H](O)[C@H]3O)cc2)oc2cc(O)c([C@@H]3O[C@H](CO)[C@@H](O)[C@H](O)[C@H]3O[C@@H]3OC[C@H](O)[C@H](O)[C@H]3O)c(O)c12 [Vaccarin],97.3% and 93.7%,94.2%,99.2%,96.3%,92.3%,100%,91.1%,96%
CS(=O)(=O)Nc1ccc([N+](=O)[O-])cc1OC1CCCCC1,99.4% and 103%,97%,102%,95.3%,94.4%,98.8%,107%,101%
NC(=O)c1ccc(I)c([N+](=O)[O-])c1 [Iniparib (BSI-201)],101% and 102%,113%,97.6%,81.1%,98.6%,100%,127%,114%
COc1cc(C2Oc3cc([C@H]4Oc5cc(O)cc(O)c5C(=O)[C@@H]4O)ccc3OC2CO)ccc1O (stereo partly drawn) [Silibinin (Silybin)],95% and 94%,92.2%,97.5%,110%,98.8%,98.4%,104%,116%
"COc1cc(CO)cc(OC)c1O [4-Hydroxy-3,5-dimethoxybenzyl alcohol]",106% and 98.2%,100%,102%,107%,99.7%,102%,108%,105%
Cc1ccc(/C=C2/C(=O)C3(C)CCC2C3(C)C)cc1 (stereo not drawn) [4-Methylbenzylidene camphor],105% and 97.8%,96.1%,90%,108%,95.5%,104%,89.4%,99.7%
Cc1cc(=O)oc2c(C=O)c(O)ccc12,110% and 118%,112%,99%,97.4%,94.8%,109%,92.5%,98.3%
CCOCc1nc2c(N)nc3ccccc3c2n1CC(C)(C)O [Resiquimod],94.5% and 96%,92.3%,86%,87.6%,97.1%,96.1%,95.8%,98.8%
Oc1ccc(Nc2nc(-c3ccc(Cl)cc3)cs2)cc1,49.4% and 65.5%,66.4%,38.8%,36.5%,40.9%,39.6%,42.1%,42.1%
CC(=N)NCc1cccc(CN)c1,103% and 97.3%,91.8%,96.3%,100%,95.6%,97.8%,95.4%,101%

SMILES,cell viability (K562; SRSF2 genotype: SRSF2 P95H/wt),cell viability (K562; SRSF2 genotype: SRSF2 wt/wt),cell viability (MARIMO; SRSF2 genotype: SRSF2 P95H/wt),cell viability (MARIMO; SRSF2 genotype: SRSF2 wt/wt),cell viability (MOLM14; SRSF2 genotype: SRSF2 P95H/wt),cell viability (MOLM14; SRSF2 genotype: SRSF2 wt/wt),cell viability (OCI-AML2; SRSF2 genotype: P95H/wt),cell viability (OCI-AML2; SRSF2 genotype: wt/wt)
O=c1oc2cc(O)ccc2c2ccc(O)cc12 [S5312 Urolithin A.cdx],98.3% and 101%,106%,99.9%,98.3%,97.4%,105%,89%,94.5%
COc1ccnc2[nH]cc(C(=O)C(=O)N3CCN(C(=O)c4ccccc4)C[C@H]3C)c12,93.7% and 90.7%,84.5%,90%,99.2%,95.6%,90.3%,82.2%,86.4%
C[C@]1(O)C[C@@H](O)[C@]2(O)C=CO[C@@H](O[C@H]3O[C@H](CO)[C@@H](O)[C@H](O)[C@H]3O)[C@@H]21 [Harpagide],105% and 99.4%,101%,106%,98.7%,106%,103%,97.6%,103%
CC(=O)[C@@]1(O)CC[C@H]2[C@@H]3C[C@H](C)C4=CC(=O)CC[C@]4(C)[C@H]3CC[C@@]21C [Medroxyprogesterone],97.3% and 90.1%,91.8%,74%,92.8%,103%,100%,103%,104%
"COc1ccc2c(c1)c(CC(=O)O)c(C)n2C(=O)c1ccc(Cl)cc1 [Indomethacin (Indocid, Indocin)]",98.6% and 106%,105%,110%,107%,106%,107%,117%,114%
CNc1cccc(CCOc2ccc3c(c2)CN(CC(F)(F)F)C(=O)[C@H](CC(=O)O)C3)n1,101%,91.5%,96.1%,102%,97.7%,98.6%,100%,106%
NC(=O)c1cccc(N)c1 [INO-1001 (3-Aminobenzamide)],96.6% and 95.7%,94.7%,99.5%,97.8%,100%,96.6%,94.7%,98.8%
CCCCc1nc(Cl)c(CO)n1Cc1ccc(-c2ccccc2-c2nnn[nH]2)cc1 [Losartan potassium],106% and 103%,104%,103%,114%,104%,104%,102%,106%
CC(=O)Nc1ccccc1 [Acetanilide (Antifebrin)],104%,101%,106%,106%,96.4%,101%,105%,102%
O=C(OC[C@H]1O[C@@H](OC(=O)c2cc(O)c(O)c(OC(=O)c3cc(O)c(O)c(O)c3)c2)[C@H](OC(=O)c2cc(O)c(O)c(OC(=O)c3cc(O)c(O)c(O)c3)c2)[C@@H](OC(=O)c2cc(O)c(O)c(OC(=O)c3cc(O)c(O)c(O)c3)c2)[C@@H]1OC(=O)c1cc(O)c(O)c(OC(=O)c2cc(O)c(O)c(O)c2)c1)c1cc(O)c(O)c(OC(=O)c2cc(O)c(O)c(O)c2)c1 [Tannic acid],96.5% and 87.2%,98.5%,98.7%,99.3%,89.6%,92.2%,106%,94.8%
O=S(=O)(O)c1ccc2cc(N=Nc3cc(S(=O)(=O)O)c4cccnc4c3O)ccc2c1,95.9% and 96.5%,89%,93.5%,107%,96.9%,95.2%,88.5%,94.5%
Cc1ccc(CN(CC(O)COc2cccc3[nH]ccc23)C(C)(C)C)cc1 (stereo not drawn),71% and 71.5%,66.8%,67%,76.8%,68%,74%,83.4%,86.2%
C=C(C)[C@@H]1CCC2=CC(=O)C[C@@H](C)[C@]2(C)C1 [Nootkatone],104% and 105%,107%,100%,95.4%,105%,103%,107%,103%
C[C@H]1O[C@@H](Oc2c(-c3cc(O)c(O)c(O)c3)oc3cc(O)cc(O)c3c2=O)[C@@H](O)[C@@H](O)[C@@H]1O [Myricitrin (Myricitrine)],94.5% and 101%,99.4%,102%,102%,104%,103%,108%,94.3%
O=c1c(O)c(-c2ccc(O)c(O)c2)oc2cc(O)ccc12 [Fisetin (Fustel)],102% and 108%,105%,104%,100%,86.8%,103%,102%,95.1%
COC(=O)c1cc(O)c(O)c(O)c1 [Methyl gallate],103% and 104%,96.7%,89.7%,101%,90.6%,104%,96.9%,110%
CCc1ccc(C(=O)C(C)CN2CCCCC2)cc1 (stereo not drawn) [Eperisone hydrochloride],91.5% and 94.7%,93.1%,81.3%,95.5%,38.1%,70%,33.5%,47.8%
CN1C(CCl)Nc2cc(Cl)c(S(N)(=O)=O)cc2S1(=O)=O (stereo not drawn) [Methyclothiazide],92.4% and 91.5%,98.4%,96.5%,100%,90%,97.4%,96.3%,99%
Cc1cc(OCCCS(C)(=O)=O)cc(C)c1-c1cccc(COc2ccc3c(c2)OC[C@H]3CC(=O)O)c1,92.7% and 94.6%,91.3%,93.2%,104%,94.3%,98.2%,85%,101%
CCCCCCCC(=O)CCc1ccc(O)c(OC)c1 [6-Paradol],93.9% and 99.3%,104%,93.3%,99.7%,94.3%,104%,94.1%,91.6%
